Data published in PubChem BioAssay (NCATS).
Results filed as inconclusive are left out. Activity calls are given as the source filed them. Unless noted, calls come from the whole dose curve; as a rule, active = well fitted curve in the direction sought with a large enough effect; inconclusive = small, poorly fitted or top-dose-only effect, or another doubt; inactive = no such curve, though single readings can be large; an effect the other way counts as inactive or inconclusive.

Assays:
[1] = AP1 Signaling Pathway (AID 357; active = well fitted curve in either direction with a large enough effect, not every such curve was filed as active;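 note: ME-180 reporter cells stimulated with EGF at its EC50 level; % is set by controls: 0 for no effect and ±100 for the full control effect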); conditions: ME-180 (cervical carcinoma) AP-1-bla reporter, EGF-induced, beta-lactamase ratio, 5 h; at 38 µM (top of the series)
In short: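 Modulation of EGF-driven AP-1 transcription was assessed with a beta-lactamase reporter in ME-180 cells. Compound and EC50 EGF were co-incubated 5 hours at 37 °C before 2.5-hour CCF4 loading at room temperature and dual-emission reading.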

[2] = target: Cytochrome P450 1A2 (Homo sapiens) (UniProt P05177); assay: p450-cyp1a2 (AID 410; calls by dose curve;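 note: -100% = full effect of reference inhibitor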)
In short: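 O-Demethylation of luciferin 6' methyl ether by human CYP1A2 is monitored as luciferase luminescence. Substrate sits at Km (100uM); enzyme is 20nM. Values are scaled to 57 uM furafylline as maximal inhibition.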

[3] = NFAT Signaling Pathway (AID 444; active = well fitted curve in either direction with a large enough effect, not every such curve was filed as active;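 note: carbachol stimulus at about its EC50 of 1 µM final; % is set by controls: 0 for no effect and ±100 for the full control effect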); conditions: Jurkat NFAT-bla M1, carbachol, beta-lactamase ratio, 5 h; at 38 µM (top of the series)
In short: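 Jurkat cells carrying an NFAT-driven β-lactamase reporter and co-transfected muscarinic M1 receptor were treated with compound plus carbachol (1 uM final, an EC50 level) for 5 h at 37 °C. CCF4 loading followed for 1 h at RT; 460/530 nm ratio gave %activity.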

[4] = target: Glucocorticoid receptor (Homo sapiens) (UniProt P04150); assay: GR-EFC Redistribution (AID 451; calls by dose curve; note: potency is the fitted concentration of half-maximal effect); conditions: CHO-K1 GR-EFC translocation, beta-gal luminescence, 2 h
In short: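 CHO-K1 cells stably expressing nuclear-localized β-gal enzyme acceptor and GR fused C-terminally to the enzyme donor fragment; ligand-driven nuclear translocation restores β-gal by complementation. Compounds titrated up to 46 uM final, 2 h at 37 °C; luminescence read.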

[5] = target: Mitogen-activated protein kinase 10 (Mus musculus) (UniProt Q61831); assay: JNK3 AlphaScreen Assay (AID 530; active = well fitted curve in either direction with a large enough effect, not every such curve was filed as active;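 note: kinase came from lysate of stimulated human HepG2 cells; signal reports phosphorylation of biotinylated GST-cJun 1-79 at Ser73 with 10 µM ATP; % is set by controls: 0 for no effect and ±100 for the full control effect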)
In short: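 Phosphorylation of biotinylated GST-cJun(1-79) at Ser73 is measured by AlphaScreen proximity luminescence. Enzyme is JNK3 in HepG2 lysates activated with interleukin-1beta and tumor necrosis factor alpha; ATP is 10 uM final.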

[6] = target: 3',5'-cyclic-AMP phosphodiesterase 4B (Homo sapiens) (UniProt Q07343); assay: qHTS Assay for Inhibitors of PDE-IV (AID 607; active = well fitted activation curve with a large enough effect in the main read-out, with a control signal flat, not every such curve was filed as active; note: % of control where 0% means no effect)
In short: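 Live HEK293 cells with a modified cyclic nucleotide-gated (CNG) channel report intracellular cAMP via membrane-potential dye fluorescence (ex 535/em 590 nm). Endogenous PDE-IV was targeted. Compounds were tested at up to 22.9 uM final; RO 20-1724 100 uM served as control.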

[7] = target: Guanine nucleotide-binding protein G(i) subunit alpha-1 (Homo sapiens) (UniProt P63096); assay: qHTS Assay for Inhibitors of RGS12 GoLoco Motif Activity (Green Fluorophore) (AID 879);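 note: 0% = labeled peptide with Gαi1 and full inhibition = labeled peptide alone without protein; negative values mean loss of peptide binding seen as reduced polarization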
In short: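 A drop in FITC polarization marked displacement of the FITC-tagged RGS12 GoLoco peptide (10 nM) from Gαi1 (50 nM). Compounds were incubated 10 min at room temperature in Tris pH 7.5 buffer containing 150 mM NaCl, 0.1 mM GDP and 0.05% NP40; unlabeled peptide titration served as control.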

[8] = qHTS Assay for Identification of Small Molecule Agonists for Thrombopoietin (TPO) Signaling Pathway (AID 917); note: % is set by controls: 0 for no effect and ±100 for the full control effect
In short: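 Ba/F3 (mouse) + hTPO receptor + GpIIb-promoter luciferase; IL-3 withdrawn overnight; compound + 26 pM TPO (EC50), 24 hrs, 37 C, 5% CO2; Steadylite luminescence, 10 min RT.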

[9] = target: Muscarinic acetylcholine receptor M1 (Rattus norvegicus) (UniProt P08482); assay: qHTS Assay for Antagonists of Acetylcholine Muscarinic M1 Receptor: Measurement of IP-One Response (AID 944); note: nearly all actives have a fitted effect of over 75% in size
In short: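 Antagonist mode with rat M1 receptor transfected into CHO cells. Compound is added first for 10 min, carbachol at its EC80 follows for 30 min, and lysis reagents then allow TR-FRET detection of accumulated IP1.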

[10] = target: Pyruvate kinase PKM (Homo sapiens) (UniProt P14618); assay: qHTS Assay for Activators of Human Muscle Pyruvate Kinase (AID 954; active = well fitted curve in the direction sought with a large enough effect, not every such curve was filed as active;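 note: 0% = uninhibited enzyme and -100% = no enzyme or full thiadiazolimine inhibition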)
In short: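 Screening used highly purified human pyruvate kinase M2 under submaximal activity, with PEP at its Km and ADP below Km. After an hour at room temperature, ATP was read by luciferase luminescence.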

[11] = target: alpha-glucosidase (Oryza sativa, rice) (UniProt Q653V4); assay: Counterscreen for Glucocerebrosidase Inhibitors: qHTS Assay for Rice alpha-Glucosidase at pH 5.0 (AID 997);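 note: 0% = full activity with enzyme and -100% = basal without enzyme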
In short: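 Endpoint fluorogenic assay at pH 5.0: compounds (0.7 nM to 77 uM) titrated against 4 nM rice enzyme and 400 uM 4-MU-alpha-glucoside for 20 min at room temperature; NaOH/glycine stop, read ex 365/em 440 nm, Hill-fitted AC50.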

[12] = target: DNA dC->dU-editing enzyme APOBEC-3G (Homo sapiens) (UniProt Q9HC16); assay: qHTS for inhibitors of Vif-A3G interactions: Validation (AID 588379); note: 0% is about no effect
In short: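 Yellow fluorescence (Ex 488, Em 500-530) of Vif-coexpressing HeLa A3G-eYFP cells, scanned by Acumen cytometer, reports blocked A3G degradation. Cells plated at 700/well overnight at 37 deg C before compound addition, then a further overnight compound incubation at 37 deg C.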

[13] = system: Zika virus NS2B-NS3 protease; assay: Primary screen GU AMC qHTS for Zika virus inhibitors (AID 1347154);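 note: 0% = no-inhibitor control and -100% = no-enzyme control; nearly all actives have a fitted effect of over 70% in size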
In short: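 Unlinked Zika NS2B hydrophilic domain/NS3 protease domain noncovalent complex (25 nM final) in 10 mM Tris-HCl pH 8.0, 0.01% Tween 20, with AMC peptide substrate. Fluorescence (ex 340, em 450 nm) change over 15 min, room temperature; percent inhibition fitted to 4-parameter Hill equation.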

[14] = Counterscreen qHTS for small molecule stabilizers of the endoplasmic reticulum resident proteome: GLuc-NoTag assay (AID 1508627);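 note: 0% = thapsigargin alone and -100% = DMSO vehicle control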
In short: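 Secreted GLuc lacking the SERCaMP modification is measured in SH-SY5Y cells exposed to compound for 19 h and then to thapsigargin (100 nM, 4 h) to deplete ER calcium; hits retested at 11 concentrations, up to 76.6 uM.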

[15] = Cell Viability qHTS for small molecule stabilizers of the endoplasmic reticulum resident proteome (AID 1508629); conditions: cell viability counter-screen, 100 nM thapsigargin for final 4 h
[16] = target: Glucocorticoid receptor (Homo sapiens) (UniProt P04150); assay: GR-GFP Redistribution (AID 450;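 active = compounds whose dose series gives a full or clear partial fitted curve of increased nuclear translocation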; note: potency is the fitted concentration of half-maximal effect); conditions: U2OS GR-GFP nuclear translocation, laser cytometry, 2 h
[17] = target: Cytochrome P450 2C9 (Homo sapiens) (UniProt P11712); assay: qHTS Assay for Inhibitors and Substrates of Cytochrome P450 2C9 (AID 883); note: potency is the fitted concentration of half-maximal effect; nearly all actives have a fitted effect of over 60% in size
In short: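 A luminogenic readout tracked human CYP2C9 (10nM) converting deoxyluciferin (100uM, at KM) in 25mM KPO4 during 60 min at 37C with regenerated NADPH. Values normalized to 57uM sulphaphenazole as complete inhibition.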

[18] = target: Cytochrome P450 3A4 (Homo sapiens) (UniProt P08684); assay: qHTS Assay for Inhibitors and Substrates of Cytochrome P450 3A4 (AID 884); note: potency is the fitted concentration of half-maximal effect; nearly all actives have a fitted effect of over 50% in size
In short: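 Luminescent readout of luciferin produced by CYP3A4 (20 nM) dealkylation of Luciferin-PPXE, 25 uM (its KM). NADPH-driven reaction ran 60 min at RT after 10 min compound preincubation; data scaled to 57 uM ketoconazole as 100% inhibition.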

[19] = target: Cytochrome P450 3A4 (Homo sapiens) (UniProt P08684); assay: qHTS Assay for Activators of Cytochrome P450 3A4 (AID 885); note: nearly all actives have a fitted effect of over 65% in size
In short: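 Using 20nM recombinant human CYP3A4 in potassium phosphate (200mM), substrate Luciferin-PPXE at 25uM, luminescent luciferin detection followed a 60-min RT NADPH reaction; data scaled to 57 uM ketoconazole.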

[20] = target: Cytochrome P450 2C19 (Homo sapiens) (UniProt P33261); assay: qHTS Assay for Inhibitors and Substrates of Cytochrome P450 2C19 (AID 899); note: potency is the fitted concentration of half-maximal effect; nearly all actives have a fitted effect of over 60% in size
In short: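 NADPH-dependent conversion of Luciferin-H EGE (10uM, at KM) by 5nM enzyme in 50mM KPO4, 60 min at 37C following 10 min compound preincubation. Stopped with luciferin detection buffer; luminescence read after 20 min.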

[21] = qHTS Assay for Lipid Storage Modulators (AID 1519; calls by dose curve); conditions: Drosophila S3 cells, BODIPY lipid droplet/cell ratio, laser cytometry, cells loaded with oleic acid
In short: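 Cells seeded at 5,000 per well were treated with compounds over a concentration series and loaded with oleic acid (400 uM, as added). Lipid droplet fluorescence (488 nm excitation, 500-530 nm channel) was read by laser-scanning cytometry and normalized to 20 uM Triacsin C.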

[22] = target: Ubiquitin carboxyl-terminal hydrolase 1 (Homo sapiens) (UniProt O94782); assay: Inhibitors of USP1/UAF1: Pilot qHTS (AID 504865);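 note: rhodamine fluorescence freed from ubiquitin-rhodamine substrate followed over time; top concentration of the series differs between compounds; % is set by controls: 0 for no effect and ±100 for the full control effect; nearly all actives have a fitted effect of over 35% in size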
In short: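 1nM USP1/UAF1 + cpd, 15 min RT; start w/ Ub-Rho 150nM final; kinetic FL 480/540 nm, 6 reads q60 s. Buffer 50mM HEPES pH 7.8, 0.5mM EDTA, 1mM TCEP, 0.01% Tween-20, 0.1 mg/ml BSA.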

[23] = Confirmatory qHTS for small molecule stabilizers of the endoplasmic reticulum resident proteome: Secreted ER Calcium Modulated Protein (SERCaMP) assay (AID 1508628); note: potency is the fitted concentration of half-maximal effect; nearly all actives have a fitted effect of over 40% in size
In short: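 Reporter secretion upon ER calcium depletion (100 nM thapsigargin, 4 h, 37C) is measured as medium luminescence with coelenterazine, after 16 h compound pretreatment of SH-SY5Y-GLuc-SERCaMP cells; primary at three concentrations up to 38.3 uM, follow-up at 11 (up to 76.6 uM).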

Sequence of Glucocorticoid receptor (Homo sapiens) (P04150 whole entry, looked up, the tested form may be a part): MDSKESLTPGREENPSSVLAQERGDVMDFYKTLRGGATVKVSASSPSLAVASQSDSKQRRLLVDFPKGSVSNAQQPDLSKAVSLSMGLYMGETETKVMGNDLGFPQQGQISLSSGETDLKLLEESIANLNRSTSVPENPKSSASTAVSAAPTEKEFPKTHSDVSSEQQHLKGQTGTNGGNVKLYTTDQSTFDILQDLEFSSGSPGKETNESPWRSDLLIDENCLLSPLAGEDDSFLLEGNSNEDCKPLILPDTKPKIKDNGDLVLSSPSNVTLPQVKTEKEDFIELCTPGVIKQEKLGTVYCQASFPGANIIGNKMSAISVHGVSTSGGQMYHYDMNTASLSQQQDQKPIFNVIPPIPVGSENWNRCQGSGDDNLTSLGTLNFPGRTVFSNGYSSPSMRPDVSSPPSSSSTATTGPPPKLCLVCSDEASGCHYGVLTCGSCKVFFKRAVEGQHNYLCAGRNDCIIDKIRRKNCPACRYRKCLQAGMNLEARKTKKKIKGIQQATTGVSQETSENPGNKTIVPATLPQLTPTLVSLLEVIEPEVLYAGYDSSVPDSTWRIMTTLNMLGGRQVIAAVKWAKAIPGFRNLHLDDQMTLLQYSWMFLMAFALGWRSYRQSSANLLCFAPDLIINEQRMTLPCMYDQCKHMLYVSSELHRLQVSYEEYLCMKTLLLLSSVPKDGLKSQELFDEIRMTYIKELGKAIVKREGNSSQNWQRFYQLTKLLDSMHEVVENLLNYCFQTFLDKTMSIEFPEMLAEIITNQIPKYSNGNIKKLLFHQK
Sequence of 3',5'-cyclic-AMP phosphodiesterase 4B (Homo sapiens) (Q07343 whole entry, looked up): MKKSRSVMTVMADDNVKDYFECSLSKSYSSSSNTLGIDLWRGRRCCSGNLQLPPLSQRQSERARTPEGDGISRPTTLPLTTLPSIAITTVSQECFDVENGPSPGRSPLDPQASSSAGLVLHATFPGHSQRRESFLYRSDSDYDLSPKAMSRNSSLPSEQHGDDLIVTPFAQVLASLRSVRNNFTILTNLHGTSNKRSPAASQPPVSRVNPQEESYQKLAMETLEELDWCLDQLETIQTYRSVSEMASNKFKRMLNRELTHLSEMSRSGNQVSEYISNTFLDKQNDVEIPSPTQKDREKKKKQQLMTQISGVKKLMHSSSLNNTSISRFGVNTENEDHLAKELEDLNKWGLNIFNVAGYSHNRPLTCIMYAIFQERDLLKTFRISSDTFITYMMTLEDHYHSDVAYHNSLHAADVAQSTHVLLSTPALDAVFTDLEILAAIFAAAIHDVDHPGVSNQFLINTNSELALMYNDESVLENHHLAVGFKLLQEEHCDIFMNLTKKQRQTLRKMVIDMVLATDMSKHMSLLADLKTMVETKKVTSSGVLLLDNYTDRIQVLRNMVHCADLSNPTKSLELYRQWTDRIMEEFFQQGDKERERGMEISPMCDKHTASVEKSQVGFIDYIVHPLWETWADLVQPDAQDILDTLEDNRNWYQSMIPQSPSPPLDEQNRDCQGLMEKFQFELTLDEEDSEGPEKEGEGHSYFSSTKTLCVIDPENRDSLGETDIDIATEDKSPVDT
Sequence of DNA dC->dU-editing enzyme APOBEC-3G (Homo sapiens) (Q9HC16 whole entry, looked up): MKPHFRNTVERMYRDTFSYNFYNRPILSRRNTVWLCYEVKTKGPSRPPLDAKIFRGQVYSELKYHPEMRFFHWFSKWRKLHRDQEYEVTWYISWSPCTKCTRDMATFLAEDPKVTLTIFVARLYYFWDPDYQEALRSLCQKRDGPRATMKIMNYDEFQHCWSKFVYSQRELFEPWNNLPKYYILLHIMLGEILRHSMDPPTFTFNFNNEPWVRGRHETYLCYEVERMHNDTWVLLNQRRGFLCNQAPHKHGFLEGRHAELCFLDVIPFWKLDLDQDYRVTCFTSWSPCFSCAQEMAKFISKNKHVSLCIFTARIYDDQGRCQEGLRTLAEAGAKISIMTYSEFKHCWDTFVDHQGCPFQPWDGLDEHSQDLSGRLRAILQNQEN
Sequence of Cytochrome P450 1A2 (Homo sapiens) (P05177 whole entry, looked up): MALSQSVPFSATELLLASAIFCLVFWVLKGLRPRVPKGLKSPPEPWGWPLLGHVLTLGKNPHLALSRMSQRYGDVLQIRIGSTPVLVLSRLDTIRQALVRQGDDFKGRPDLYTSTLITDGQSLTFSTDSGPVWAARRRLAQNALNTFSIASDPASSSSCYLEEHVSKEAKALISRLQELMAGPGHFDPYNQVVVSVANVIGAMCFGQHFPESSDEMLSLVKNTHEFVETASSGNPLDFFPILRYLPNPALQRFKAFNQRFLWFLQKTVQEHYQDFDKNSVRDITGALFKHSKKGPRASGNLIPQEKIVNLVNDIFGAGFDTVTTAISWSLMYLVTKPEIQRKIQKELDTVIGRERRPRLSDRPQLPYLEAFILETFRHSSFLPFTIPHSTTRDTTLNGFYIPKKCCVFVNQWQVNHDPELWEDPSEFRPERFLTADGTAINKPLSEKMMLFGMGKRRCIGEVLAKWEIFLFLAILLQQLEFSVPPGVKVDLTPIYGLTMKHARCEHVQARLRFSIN
Sequence of Cytochrome P450 3A4 (Homo sapiens) (P08684 whole entry, looked up): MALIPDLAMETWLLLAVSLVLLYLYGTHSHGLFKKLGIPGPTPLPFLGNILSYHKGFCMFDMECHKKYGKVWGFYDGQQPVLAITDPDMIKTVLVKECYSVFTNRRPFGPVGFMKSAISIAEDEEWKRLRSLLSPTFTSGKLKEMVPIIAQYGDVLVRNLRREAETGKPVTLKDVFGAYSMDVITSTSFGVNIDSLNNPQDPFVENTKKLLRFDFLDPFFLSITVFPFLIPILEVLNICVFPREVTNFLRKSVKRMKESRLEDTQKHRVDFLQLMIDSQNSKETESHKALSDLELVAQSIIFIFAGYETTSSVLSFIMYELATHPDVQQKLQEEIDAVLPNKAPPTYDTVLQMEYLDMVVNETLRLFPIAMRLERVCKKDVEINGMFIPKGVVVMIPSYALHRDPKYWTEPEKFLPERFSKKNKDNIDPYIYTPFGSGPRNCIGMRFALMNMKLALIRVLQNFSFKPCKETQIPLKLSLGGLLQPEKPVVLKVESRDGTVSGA
Sequence of Guanine nucleotide-binding protein G(i) subunit alpha-1 (Homo sapiens) (P63096 whole entry, looked up): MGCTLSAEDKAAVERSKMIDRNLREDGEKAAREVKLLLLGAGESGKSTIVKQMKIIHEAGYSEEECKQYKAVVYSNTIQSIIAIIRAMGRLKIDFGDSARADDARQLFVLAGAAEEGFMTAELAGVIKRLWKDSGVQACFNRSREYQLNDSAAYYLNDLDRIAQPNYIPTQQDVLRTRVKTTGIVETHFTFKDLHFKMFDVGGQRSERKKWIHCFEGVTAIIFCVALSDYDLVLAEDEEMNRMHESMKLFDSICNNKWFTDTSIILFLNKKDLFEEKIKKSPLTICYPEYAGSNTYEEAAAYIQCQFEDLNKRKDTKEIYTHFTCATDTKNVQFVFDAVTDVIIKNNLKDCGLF
Sequence of Ubiquitin carboxyl-terminal hydrolase 1 (Homo sapiens) (O94782 whole entry, looked up): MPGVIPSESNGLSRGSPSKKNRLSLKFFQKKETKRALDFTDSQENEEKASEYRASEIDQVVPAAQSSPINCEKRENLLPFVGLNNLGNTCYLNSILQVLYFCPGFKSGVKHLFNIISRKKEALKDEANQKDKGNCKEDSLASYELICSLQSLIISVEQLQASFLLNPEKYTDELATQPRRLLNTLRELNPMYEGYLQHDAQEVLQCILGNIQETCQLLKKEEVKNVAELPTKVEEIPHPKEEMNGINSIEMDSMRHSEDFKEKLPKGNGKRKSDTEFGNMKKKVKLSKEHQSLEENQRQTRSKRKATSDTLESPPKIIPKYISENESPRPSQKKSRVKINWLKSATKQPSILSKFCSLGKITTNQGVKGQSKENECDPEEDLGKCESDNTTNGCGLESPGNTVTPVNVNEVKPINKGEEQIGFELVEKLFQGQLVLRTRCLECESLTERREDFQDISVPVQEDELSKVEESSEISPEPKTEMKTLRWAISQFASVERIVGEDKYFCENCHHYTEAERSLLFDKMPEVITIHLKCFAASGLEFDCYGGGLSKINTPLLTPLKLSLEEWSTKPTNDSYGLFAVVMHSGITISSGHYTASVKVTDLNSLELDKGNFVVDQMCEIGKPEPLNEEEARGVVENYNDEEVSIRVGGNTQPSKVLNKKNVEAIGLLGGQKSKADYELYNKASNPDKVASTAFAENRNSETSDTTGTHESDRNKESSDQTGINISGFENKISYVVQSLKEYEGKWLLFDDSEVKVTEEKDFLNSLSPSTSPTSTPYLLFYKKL
Sequence of Pyruvate kinase PKM (Homo sapiens) (P14618 whole entry, looked up): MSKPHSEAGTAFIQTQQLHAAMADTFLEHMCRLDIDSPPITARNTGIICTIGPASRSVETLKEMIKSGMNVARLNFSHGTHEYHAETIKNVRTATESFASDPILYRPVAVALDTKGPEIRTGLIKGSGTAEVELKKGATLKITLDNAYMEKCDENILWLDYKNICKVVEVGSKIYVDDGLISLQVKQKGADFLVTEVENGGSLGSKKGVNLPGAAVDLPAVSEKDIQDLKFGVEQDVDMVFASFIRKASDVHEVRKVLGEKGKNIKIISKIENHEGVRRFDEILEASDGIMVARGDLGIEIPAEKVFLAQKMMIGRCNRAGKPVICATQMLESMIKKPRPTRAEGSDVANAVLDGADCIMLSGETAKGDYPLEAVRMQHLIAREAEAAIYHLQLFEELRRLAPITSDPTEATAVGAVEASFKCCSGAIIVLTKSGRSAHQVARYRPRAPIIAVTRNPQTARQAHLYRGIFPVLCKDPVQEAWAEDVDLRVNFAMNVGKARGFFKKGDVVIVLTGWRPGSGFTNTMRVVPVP

C[C@]12CC3CC(N)(C1)C[C@@](C)(C3)C2
inactive: activity change, negative = inhibition [1] 19.1% | Potency [2] | activity change, negative = inhibition [3] -5.02% | Potency [4] > 46 µM | Potency [5] | Potency [6] | outcome [7] | Potency [8] | Potency [9] | outcome [10] | outcome [11] | Potency [12] | Potency [13] | Potency [14] | max response [15] -0.737%

C=C[C@@]1(C)CC(=O)[C@@]2(O)[C@@]3(C)[C@@H](O)CCC(C)(C)[C@@H]3[C@H](OC(=O)CCN(C)C)[C@H](OC(C)=O)[C@@]2(C)O1
inactive: Potency [2] | Potency [16] > 46 µM | Potency [4] > 46 µM | Potency [5] | Potency [19] | activity change, negative = inhibition ([21]; at 57.5 µM (top of the series)) -1.7% | Potency [22] | Potency [12] | Potency [13] | Potency [14]
-14.6%: max response ([21]; measured here: cell count channel max response)
-17.4%: max response ([21]; measured here: lipid channel max response)
active: Potency [17] 126 nM | Potency [18] 2.51 µM | Potency [20] 251 nM | Potency [23] 14.1 µM
